Screen size: about 310,000 compounds; about 14,000 (4.5%) showed an effect of 50% or more. Effects have a minus sign here. The sample holds strong results, similar compounds and a random draw of the others, so the mix is not that of the screen.
Target: human ether-à-go-go-related gene (hERG) potassium channel (human, UniProt Q12809)
Test: primary screen, population patch clamp on CHO cells stably expressing hERG; higher = less effect of the substance
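Further: peak tail current of the secondary pulse compared with the same well before compound.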

Sequence of human ether-à-go-go-related gene (hERG) potassium channel (Q12809 whole entry, looked up): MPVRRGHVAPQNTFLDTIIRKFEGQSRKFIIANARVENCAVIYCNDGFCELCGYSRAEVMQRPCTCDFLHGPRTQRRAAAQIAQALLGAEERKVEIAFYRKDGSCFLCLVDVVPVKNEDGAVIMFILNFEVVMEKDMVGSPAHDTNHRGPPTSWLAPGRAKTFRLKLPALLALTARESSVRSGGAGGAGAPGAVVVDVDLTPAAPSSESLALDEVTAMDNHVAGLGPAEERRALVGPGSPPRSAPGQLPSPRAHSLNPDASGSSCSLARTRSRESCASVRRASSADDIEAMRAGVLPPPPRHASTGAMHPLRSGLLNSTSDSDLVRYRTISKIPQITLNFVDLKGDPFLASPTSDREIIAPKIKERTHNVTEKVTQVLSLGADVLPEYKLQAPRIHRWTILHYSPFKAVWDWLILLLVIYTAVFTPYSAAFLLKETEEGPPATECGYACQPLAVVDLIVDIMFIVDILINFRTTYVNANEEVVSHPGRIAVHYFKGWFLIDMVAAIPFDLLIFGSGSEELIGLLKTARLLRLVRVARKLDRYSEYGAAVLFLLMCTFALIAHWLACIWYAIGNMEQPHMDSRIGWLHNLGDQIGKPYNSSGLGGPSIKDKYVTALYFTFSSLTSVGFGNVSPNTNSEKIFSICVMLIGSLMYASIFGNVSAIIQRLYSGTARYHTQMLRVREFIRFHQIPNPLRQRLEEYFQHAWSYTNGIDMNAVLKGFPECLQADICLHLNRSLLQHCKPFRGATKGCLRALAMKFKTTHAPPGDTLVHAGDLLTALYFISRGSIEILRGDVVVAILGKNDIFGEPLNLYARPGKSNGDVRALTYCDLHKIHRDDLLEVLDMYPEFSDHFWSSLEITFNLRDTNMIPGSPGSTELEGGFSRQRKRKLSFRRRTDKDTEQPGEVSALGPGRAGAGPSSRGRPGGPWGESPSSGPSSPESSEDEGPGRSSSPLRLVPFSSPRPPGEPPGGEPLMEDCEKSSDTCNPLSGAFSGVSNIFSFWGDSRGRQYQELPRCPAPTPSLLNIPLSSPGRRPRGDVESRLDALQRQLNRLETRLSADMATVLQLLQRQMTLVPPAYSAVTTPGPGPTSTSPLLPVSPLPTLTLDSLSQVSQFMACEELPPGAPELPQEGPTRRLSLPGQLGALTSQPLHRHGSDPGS

| Structure (SMILES) | hERG current change (%, negative = inhibition) at 10uM |
| --- | --- |
| Cc1cc(Br)ccc1NC(=O)C1CCN(S(=O)(=O)c2cnc[nH]2)CC1 | 8.88% |
| CSc1ccc2c(c1)C(N1CCN(C)CC1)Cc1ccccc1S2.O=C([O-])/C=C\C(=O)[O-] (stereo not shown) | -65.2% |
| Cc1ccc(/C=C/C(=O)Nc2cc(S(=O)(=O)N3CCOCC3)ccc2N2CCOCC2)cc1 | -43.2% |
| CCC(=O)N1CCN(c2nc(CC)nc3sc4c(c23)CCCC4)CC1 | -71.7% |
| O=[N+]([O-])c1ccc(-c2ccc(S(=O)(=O)NCCN3CCCC3)cc2)cc1 | -77.7% |
| O=C(CN1C(=O)NC(c2ccccc2)(c2ccccc2)C1=O)N1CCN(c2ccc(F)cc2)CC1 | -68.4% |
| CCn1c(SCC(=O)Nc2cccc(S(=O)(=O)N(C)c3ccccc3)c2)nnc1C1CC1 | -44.1% |
| Cc1nn(-c2ccccc2)c(C)c1NC(=O)COc1ccc([N+](=O)[O-])cc1 | -69.4% |
| COc1cc(/C=N/NC(=O)C2CCN(CC(O)COCc3ccccc3)CC2)ccc1O (stereo not shown) | -78.1% |
| C/C(=C\C(=S)Nc1ccccc1)Nc1ccccc1 | 22.4% |
| C=CCn1c(SCC(=O)c2ccc(NS(=O)(=O)c3ccccc3)cc2)nnc1-c1cccs1 | -19.5% |
| CC1(C)S[C@@H]2[C@H](NC(=O)COc3ccccc3)C(=O)N2C1C(=O)OCc1ccccc1 (stereo partly shown) | -48.1% |
| Cc1ccc(O)c(N=NC2=C(O)CC(C)(C)CC2=O)c1 | 3.16% |
| CC(=O)c1ccc(-c2ccc(C(=O)NCC3CCCO3)o2)cc1 (stereo not shown) | -50.5% |
| CCN1CC(CN(C)Cc2nc(-c3ccc(OC)c4ccccc34)oc2C)CC1=O (stereo not shown) | -37.2% |
| COC(=O)c1sccc1NC(=O)Nc1ccccc1OC | -41.4% |
| CN(CC(=O)OCC(N)=O)S(=O)(=O)c1ccc(Cl)cc1 | 33.6% |
| CC(C)CC(=O)N1CCN(Cc2ccccc2[N+](=O)[O-])CC1.O=C(O)C(=O)O | -7.35% |
| O=C(/C=C\c1ccccc1)NCC(=O)N/N=C/c1ccc(O)cc1O | 9.48% |
| CCOc1ccc(NC(=O)CSc2nnc(-c3ccccc3)n2N)cc1 | 6.02% |
| C=CCn1c(Cc2ccccc2)nc2c(cnn2-c2ccccc2)c1=O | -34.8% |
| O=C(Nc1ccc(Cl)cc1)N1CCCN(Cc2ccc(F)cc2)C1 | -75.4% |

| Structure (SMILES) | hERG current change (%, negative = inhibition) at 10uM |
| --- | --- |
| CCOC(=O)N1CCN(C(=O)C(CC(C)C)NS(=O)(=O)c2ccc(C)cc2)CC1 (stereo not shown) | -4.14% |
| O=C1NC(=O)C(CCc2ccncc2)(Cc2ccc3c(c2)OCO3)C(=O)N1CCc1ccccc1 (stereo not shown) | -32.5% |
| CCOCCn1c(=O)c2c(nc3n2CC(C)CN3Cc2ccccc2)n(C)c1=O (stereo not shown) | -49.5% |
| COc1cccc(C(=O)C2CCCN(Cc3ccc4nonc4c3)C2)c1 (stereo not shown) | -48.5% |
| O=C(c1cc(-c2ccc(Cl)cc2)n(-c2cc(Cl)ccc2Cl)n1)N1CCOCC1 | -68.9% |
| O=C(Cc1ccccc1)NCCc1c[nH]c2ccccc12.O=C(O)C(=O)O | 16.4% |
| CSc1ccc(/C=N/NC(=O)c2sccc2C)cc1 | 15.4% |
| Clc1cc(Br)ccc1OCCN1CCOCC1.O=C(O)C(=O)O | -2.95% |
| O=C(O)C1CCCN(S(=O)(=O)c2cccs2)C1 (stereo not shown) | 4.67% |
| CCc1nnc(NC(=O)CSc2ccc(-c3ccc(C)cc3)nn2)s1 | 9.49% |
| Cc1ccc(C)c(N2CCN(C(=O)CN(C)S(=O)(=O)c3ccc4c(c3)CCC(=O)N4)CC2)c1 | -41.5% |
| COc1ccc(CCC(=O)NCCOc2ccc(Cl)cc2)cc1 | -7.98% |
| O=C(NN1C(=O)CSC1=S)C(=O)NN1C(=O)CSC1=S | 25.3% |
| N#Cc1nc(-c2ccc(OCc3ccccc3)cc2)oc1NCCCn1ccnc1 | -1.96% |
| O=c1[nH]n2c(C(F)(F)F)cc(C3CC3)nc2c1N=Nc1ccccc1 | 12.2% |
| O=C(Cn1cnc2c(nnn2Cc2ccccc2F)c1=O)NCC1CCCO1 (stereo not shown) | -3.88% |
| CC(=O)OC1COC(n2ccc3cc([N+](=O)[O-])ccc32)C(OC(C)=O)C1OC(C)=O (stereo not shown) | -12.2% |
| CCOc1cccc(C(=O)NC(=S)Nc2ccc(N3CCCC3)cc2)c1 | 10.8% |
| COc1ccc(N2CCN(C(=O)CNC(=O)Cc3ccc(Cl)cc3)CC2)cc1 | -8.38% |
| CS(=O)(=O)N1CCC(C(=O)NCc2ccco2)CC1 | 6.1% |
| CCCC1(C(=O)OC)NC(c2ccc(OC)c(OC)c2)C2C(=O)N(c3ccc4c(c3)OCO4)C(=O)C21 (stereo not shown) | 16.7% |
| CN(C)CCCSc1nc(-c2ccccc2)nc2c1CCC2 | -50.3% |

| Structure (SMILES) | hERG current change (%, negative = inhibition) at 10uM |
| --- | --- |
| C=CCn1c(CCNC(=O)c2cccs2)nnc1SCC(=O)Nc1cccc(F)c1 | -34.6% |
| CN(C)CCN(C(=O)c1cccc(Cl)c1)c1nc2c(Cl)cccc2s1.Cl | -52.6% |
| Cc1cccc(OCCCC(=O)NNC(=O)c2ccc(F)cc2)c1 | -7.21% |
| Cc1nc2ccccc2c2oc(C(=O)N3CCN(C(=O)c4ccco4)CC3)cc12 | -46.7% |
| COc1ccc(C(=S)N2CCOCC2)cc1OC(=O)c1ccc([N+](=O)[O-])cc1 | -63% |
| Fc1ccc(CSc2nnc3ccc(-c4ccncc4)nn23)cc1 | -70.1% |
| O=C(COc1ccccc1-c1ccccc1)N/N=C/c1cccnc1 | -52.8% |
| OC(CNCc1ccc(Cl)cc1)(c1ccccc1)c1ccc(F)cc1 (stereo not shown) | -4.52% |
| COc1ccc2[nH]c3c(NCc4ccco4)ncnc3c2c1 | -18.1% |
| Cc1nonc1OCCNCCNc1ccccc1[N+](=O)[O-] | -23.4% |
| Cc1cc(C(=O)NCC(c2ccco2)N2CCCC2)c2ccccc2n1 (stereo not shown) | 6.54% |
| CN(CC(=O)Nc1ccccc1Cl)C(=O)CSc1ncc(C(F)(F)F)cc1Cl | 9.55% |
| CC(=O)N1CCCC(C(=O)c2ccc3c4c(cccc24)CC3)C1 (stereo not shown) | -8.18% |
| O=C(Nc1cccc(C(F)(F)F)c1)c1cccnc1N1CCCC1 | 13.2% |
| Cc1nn(Cc2ccc(F)cc2Cl)c(C)c1[N+](=O)[O-] | -1.01% |
| CC/C=C/C(=O)N1CC2(CC(c3cccc(NC(=O)CC)c3)=NO2)C[C@H]1C(N)=O (stereo partly shown) | 13.6% |
| CCS(=O)(=O)N1CCN(C2Cc3ccccc3C2)CC1.O=C(O)C(=O)O | 3.3% |
| CCc1ccc(NC(=O)C2CCCCC2C(=O)O)cc1 (stereo not shown) | 11.8% |
| COc1ccc(OC)c(-c2nn(-c3ccccc3)cc2C(=O)NCC(c2ccco2)N2CCCC2)c1 (stereo not shown) | -63.7% |
| CCC(C)NC(=O)CSC1=Nc2ccccc2C2=NC(CCC(=O)NCc3ccco3)C(=O)N12 (stereo not shown) | -1.01% |
| CCOC(=O)c1[nH]cnc1C(=O)N[C@@H](C)c1ccccc1 | -5.33% |
| CCc1ccc(Nc2n[n+](-c3ccccc3)c(/C=C/c3ccccc3)s2)cc1.[Cl-] | -69% |

| Structure (SMILES) | hERG current change (%, negative = inhibition) at 10uM |
| --- | --- |
| O=C(Nc1ccccc1N1CCCC1)c1ccc(N2CCCC2=O)cc1 | -22.1% |
| c1ccc(-c2cn(-c3ccccc3)c3ncnc(NCCCN4CCOCC4)c23)cc1 | -60.6% |
| CC1CCC(C(C)C)C(OC(=O)COC(=O)c2ccc(N)cc2)C1 (stereo not shown) | 6.47% |
| O=C(NC1CCCC1)C1CC(=O)N(CCc2ccccc2)C1 (stereo not shown) | 9.66% |
| O=C(Nc1ccccc1)OCc1ccccn1 | 10.8% |
| COc1cc(/C=C(\C#N)C(=O)NCC2CCCO2)ccc1OCC(N)=O (stereo not shown) | 28.7% |
| Cc1nc2oc3ccc(Cl)cc3c(=O)c2cc1C(=O)O | 19% |
| Cc1ccc(C2CC(=O)C=C(Nc3ccc(Cl)cc3)C2)cc1 (stereo not shown) | 7.93% |
| O=C(CNC(=O)Cc1ccccc1)NCC(=O)OCc1ccc(C(=O)c2ccccc2)cc1 | -5.33% |
| O=C(CN1CC[n+]2c(-c3ccccc3)csc21)c1ccc(Br)cc1.[Br-] | -40.6% |
| CC(C)(C)OC(=O)NCCCCCNC(=O)c1[nH]cnc1C(=O)Nc1ccc(Cl)cc1 | -6.26% |
| Cc1ccc(S(=O)(=O)N2CCN(CC(=O)N/N=C\C(Cl)=C\c3ccccc3)CC2)cc1 | -48% |
| O=C(Nc1ccc(O)cc1)c1cc(S(=O)(=O)N2CCCC2)ccc1Cl | -14.9% |
| O=C(c1ccc(CN2CCc3ccccc3C2)cc1)N1CCN(c2ccc(F)cc2)CC1 | -68.6% |
| Cn1nnnc1SC1CC(=O)N(c2ccccc2)C1=O (stereo not shown) | 2.48% |
| CN(C)CCn1c(=O)n(C2CCCCC2)c(=O)c2c3c(sc21)CCCCC3 | -25.3% |
| CCOC(=O)C1CCN(CC(=O)Nc2c(C(=O)OC)[nH]c3ccc(Cl)cc23)CC1 | -15% |
| CCOC(=O)c1ccc(NC(=S)NCCc2ccccc2)cc1 | 4.14% |
| NC(=O)c1nn(-c2ccccc2)nc1NC(=O)CSc1nnnn1-c1ccc(Cl)cc1 | -53.7% |
| O=C(N=Nc1c(O)[nH]c2ccccc12)c1ccc2c(c1)OCO2 | 6.09% |
| COc1ccc(-c2noc(CSc3nnc(-c4ccccc4)n3C)n2)cc1 | -32.8% |
| CCCCCOC(=O)Cn1c(=O)oc2ccc(C)cc21 | -10.6% |

Reference: paper PMC4336329 (PLoS ONE, 2015)
